# Inconclusive results are not listed. Where a call stands in place of a potency, no number is given. Calls of active or inactive are those of the source. Unless noted, the call rests on the fitted dose curve; in most records, active means well fitted curve in the direction sought with a large enough effect; inconclusive means small, poorly fitted or top-dose-only effect, or another doubt; inactive means no such curve, though single readings can be large; an effect the other way counts as inactive or inconclusive.
# Key:
# [1] = target: Catechol O-methyltransferase (Homo sapiens) (UniProt P21964); assay: Confirmatory Screen for Target Class Profiling of Small Molecule Inhibitors of Methyltransferases (AID 1745852; calls by dose curve; further: potency means the concentration at half of the fitted maximal effect); conditions: MTase-Glo luminescence, SAH detection, recombinant enzyme; measured here: COMT max response; stronger effect = lower value
# [2] = target: Guanidinoacetate N-methyltransferase (Homo sapiens) (UniProt Q14353); assay: as above; conditions: MTase-Glo luminescence, SAH detection, recombinant enzyme; activity change, negative = inhibition: at 57.3 µM (top of the series) unless noted; series mostly up to 57.3 µM
# [3] = target: Nicotinamide N-methyltransferase (Homo sapiens) (UniProt P40261); assay: as above; conditions: MTase-Glo luminescence, SAH detection, recombinant enzyme; measured here: NNMT max response; stronger effect = lower value
# [4] = target: Phenylethanolamine N-methyltransferase (Homo sapiens) (UniProt P11086); assay: as above; conditions: MTase-Glo luminescence, SAH detection, recombinant enzyme; measured here: PNMT max response; stronger effect = lower value
# [5] = target: Phospholipid hydroperoxide glutathione peroxidase GPX4 (Homo sapiens) (UniProt P36969); assay: Primary qHTS Assay for Inhibitors of Recombinant Selenoprotein Glutathione Peroxidase 4 (GPX4) (AID 1845192); conditions: recombinant GPX4, GR-coupled NADPH fluorescence, 15 min; series mostly up to 50 µM; further: nearly all actives have a fitted effect of over 65% in size; further: potency means the concentration at half of the fitted maximal effect
# Procedure, shortened: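 GR-coupled readout: 100 nM GR, 1 mM GSH, 0.5 mM NADPH; NADPH fluorescence (ex 340/em 450 nm) read at t=0 and after 15 min RT. GPX4 200 nM, preincubated 30 min with compound; substrate 0.5 mM CHP.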
# [6] = target: Luciferin 4-monooxygenase (Photinus pyralis) (UniProt P08659); assay: Primary firefly luciferase (FLuc) qHTS assay for identification of artifact compounds. (AID 1845220); conditions: purified firefly luciferase, luminescence, 5 min; series mostly up to 54.1 µM; further: nearly all actives have a fitted effect of over 60% in size
# Procedure, shortened: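 In this counter-screen for luciferase artifacts, test compounds met substrate (10 uM each luciferin and ATP) before 10 nM enzyme started the reaction. Light output was measured 5 min later.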
# [7] = Primary fluorescence-based thiol-reactive (MSTI) qHTS assay for identification of artifact compounds. (AID 1845221); conditions: MSTI thiol-reactivity probe, 1 h; series mostly up to 53.8 µM; further: nearly all actives have a fitted effect of over 65% in size; further: potency means the concentration at half of the fitted maximal effect
# Procedure, shortened: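 Compounds were incubated 1 h at room temperature in the dark with the MSTI probe (4 uM) in PBS pH 7.4, 2% DMSO. Signals were normalized between Acetyl-MSTI and MSTI.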
# [8] = target: Glutathione peroxidase 1 (Homo sapiens) (UniProt P07203); assay: Primary qHTS Assay for Inhibitors of Recombinant Selenoprotein Glutathione Peroxidase 1 (GPX1) (AID 1845191); conditions: recombinant GPX1, GR-coupled NADPH fluorescence, 15 min; series mostly up to 48.8 µM; further: nearly all actives have a fitted effect of over 65% in size
# Procedure, shortened: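 Recombinant GPX1 (10 nM final) was preincubated with compound for 30 min at room temperature, then reacted with 1 mM GSH, 0.5 mM CHP, 0.5 mM NADPH and 100 nM glutathione reductase; NADPH fluorescence (340/450 nm) was read at 0 and 15 min.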
# [9] = system: Nanoluciferase (engineered Oplophorus gracilirostris luciferase); assay: Primary Nanoluciferase (NLuc) qHTS assay for identification of artifact compounds. (AID 1845222); conditions: NLuc-conditioned medium, Nano-Glo luminescence, 5 min; series mostly up to 54.1 µM;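 further: NLuc secreted into diluted conditioned medium of S16 cells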
# Procedure, shortened: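 Using secreted nanoluciferase in S16 culture medium (0.22 um filtered, 1:55 dilution), compounds were preincubated 15 min at RT. Signal was generated with Nano-Glo reagent (1:100) over 5 min.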
# [10] = Primary redox qHTS assay for identification of artifact compounds. (AID 1845223); conditions: Amplex Red/HRP redox cycling with DTT, fluorescence; series mostly up to 53.8 µM
# Procedure, shortened: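 Amplex Red (25 uM) and HRP (250 mU/mL) in HBSS, with compounds for 15 min, then 250 uM DTT for 30 min, room temperature, dark. Fluorescence 525/598 nm read; normalized to DMSO and 10 uM DA3003; Hill fit.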
# [11] = NCATS anti-infectives library activity on HEK293 viability as a counter-qHTS vs the C. elegans viability qHTS (AID 1745854); conditions: HEK293 viability counter-screen; series mostly up to 41.8 µM;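 further: HEK293 cells exposed to compounds for 24 hr before the viability read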
# Procedure, shortened: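 Compounds were acoustically plated (several concentrations, 1:5, final up to 41.7 uM), then 1500 HEK293 cells added per well and incubated 24 hr at 37C, 5% CO2. CellTiter-Glo was added and luminescence read after 10 min.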
# [12] = Viability counterscreen for antagonist of constitutive androstane receptor (CAR) against the NCATS DSHEA and TCM libraries (AID 1794837); conditions: CAR reporter cell line viability counterscreen, qHTS; series mostly up to 40 µM;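 further: compound exposure lasted 24 h before viability reading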
# Procedure, shortened: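 Cell viability, CellTiter-Fluor, Ex/Em 405/540 nm, 1 h at 37C. HepG2-CYP2B6-hCAR, 2,500 cells/well; cpds + CITCO 48 uM final (antagonist mode), 24 h, 37C/5% CO2.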
# [13] = Viability counterscreen for agonist of constitutive androstane receptor (CAR) against the NCATS DSHEA and TCM libraries (AID 1794838); conditions: HepG2 cell viability counterscreen, CAR agonist assay, co-treated with 0.75 µM CAR antagonist; series mostly up to 40 µM;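 further: HepG2 cells with CYP2B6 reporter and hCAR plus 0.75 µM PK11195 antagonist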
# Procedure, shortened: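 Viability by CellTiter-Fluor fluorescence, 405/540 nm, after 1 h at 37C. HepG2-CYP2B6-hCAR cells were exposed 24 h to test substances in presence of 0.75 uM PK11195 (final).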
# [14] = HepG2 viability counterscreen (readout 2: ATP content) against the NCATS DSHEA and TCM libraries (AID 1794840); conditions: ATP content luminescence; series mostly up to 27.3 µM
# Procedure, shortened: (§1)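 1,000 HepG2 cells/well, 4 h attach; compounds ~24 h, 37C/5% CO2. Readout 1: GF-AFC 25 uM final, 30 min, fluorescence 380/510 nm. Readout 2: CellTiter-Glo, 30 min RT, luminescence.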
# [15] = HepG2 viability counterscreen (readout 1: protease activity) against the NCATS DSHEA and TCM libraries (AID 1794841); conditions: qHTS concentration series; series mostly up to 27.3 µM;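 further: cells exposed to compounds for about 24 h before the protease read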
# Procedure, shortened: as §1
# [16] = NCATS anti-infectives library activity on the primary C. elegans qHTS viability assay (AID 1745855; calls by dose curve; further: potency means the concentration at half of the fitted maximal effect); conditions: C. elegans worm area imaging, day 7; series mostly up to 41.8 µM
# Procedure, shortened: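 Viability read-out is GFP fluorescence of PE254-GFP-FLuc C. elegans, measured by laser cytometry (488 nm) at day 0, 3 and 7. Ten L1 worms per well were incubated 7 days at 21 °C with compounds and bacterial capsules in S medium.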
# Chain of Phospholipid hydroperoxide glutathione peroxidase GPX4 (Homo sapiens) (P36969 whole entry, looked up): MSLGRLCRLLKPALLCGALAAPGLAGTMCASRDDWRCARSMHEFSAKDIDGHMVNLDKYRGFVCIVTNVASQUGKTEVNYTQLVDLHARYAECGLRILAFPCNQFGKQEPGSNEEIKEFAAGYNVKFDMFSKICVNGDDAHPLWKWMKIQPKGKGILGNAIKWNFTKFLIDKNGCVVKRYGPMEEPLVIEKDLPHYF
# Chain of Phenylethanolamine N-methyltransferase (Homo sapiens) (P11086 whole entry, looked up): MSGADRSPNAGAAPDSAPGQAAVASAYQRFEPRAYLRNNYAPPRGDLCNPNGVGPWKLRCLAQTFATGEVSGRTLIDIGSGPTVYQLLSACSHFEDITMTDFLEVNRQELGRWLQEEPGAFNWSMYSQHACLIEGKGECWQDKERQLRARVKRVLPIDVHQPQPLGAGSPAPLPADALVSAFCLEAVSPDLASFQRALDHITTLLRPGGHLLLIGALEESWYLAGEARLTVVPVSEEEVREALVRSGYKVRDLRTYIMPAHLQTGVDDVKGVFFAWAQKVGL
# Chain of Catechol O-methyltransferase (Homo sapiens) (P21964 whole entry, looked up): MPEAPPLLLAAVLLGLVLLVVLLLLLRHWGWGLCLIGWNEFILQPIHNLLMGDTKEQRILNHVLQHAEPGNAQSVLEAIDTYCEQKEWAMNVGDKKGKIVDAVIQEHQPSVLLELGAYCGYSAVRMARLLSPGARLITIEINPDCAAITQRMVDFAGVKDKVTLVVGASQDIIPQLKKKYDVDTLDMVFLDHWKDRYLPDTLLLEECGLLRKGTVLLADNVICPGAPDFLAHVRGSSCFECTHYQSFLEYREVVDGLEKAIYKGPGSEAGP
# Chain of Glutathione peroxidase 1 (Homo sapiens) (P07203 whole entry, looked up): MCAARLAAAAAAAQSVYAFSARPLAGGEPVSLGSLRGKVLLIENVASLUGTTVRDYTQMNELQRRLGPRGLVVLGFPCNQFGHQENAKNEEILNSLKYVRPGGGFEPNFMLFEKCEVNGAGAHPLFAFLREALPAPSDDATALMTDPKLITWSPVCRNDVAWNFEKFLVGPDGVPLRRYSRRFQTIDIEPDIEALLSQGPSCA
# Chain of Nicotinamide N-methyltransferase (Homo sapiens) (P40261 whole entry, looked up): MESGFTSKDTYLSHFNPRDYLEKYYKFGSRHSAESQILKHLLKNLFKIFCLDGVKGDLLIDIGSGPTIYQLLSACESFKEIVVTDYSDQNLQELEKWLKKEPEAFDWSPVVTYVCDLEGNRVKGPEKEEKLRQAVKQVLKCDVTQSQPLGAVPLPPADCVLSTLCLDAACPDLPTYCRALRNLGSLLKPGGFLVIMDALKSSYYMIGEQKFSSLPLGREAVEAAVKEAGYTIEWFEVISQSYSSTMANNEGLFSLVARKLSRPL
smiles,measurement,setting,value
CN(C)CCCn1cc(C2=C(c3c[nH]c4ccccc34)C(=O)NC2=O)c2ccccc21,activity,[1],-45.6%
same,Potency,[2],27.1 µM (active)
same,activity,[3],-41.3%
same,activity,[4],-44.4%
same,Potency,[5],inactive
same,Potency,[6],inactive
same,Potency,[7],0.423 µM (active)
CCN(CC)CCCCCCNc1cc(OC)cc2c(C)ccnc12,activity,[1],-3.27%
same,"activity change, negative = inhibition",[2],-0.864%
same,activity,[3],0.614%
same,activity,[4],2.1%
same,Potency,[8],inactive
same,Potency,[5],inactive
same,Potency,[6],inactive
same,Potency,[9],inactive
CC#C[C@@H](CC(=O)O)c1ccc(OCc2cccc(-c3ccc(C(F)(F)F)cc3)c2)cc1,activity,[1],-11.2%
same,Potency,[2],inactive
same,activity,[3],-23.8%
same,activity,[4],3.83%
same,Potency,[8],inactive
same,Potency,[5],5.7 µM (active)
same,Potency,[7],inactive
same,Potency,[9],inactive
same,Potency,[10],inactive
C/C(=N\N=C(N)N)c1cc(NC(=O)CCCCCCCCC(=O)Nc2cc(/C(C)=N/N=C(N)N)cc(/C(C)=N/N=C(N)N)c2)cc(/C(C)=N/N=C(N)N)c1,activity,[1],-85.9%
same,Potency,[2],27.1 µM (active)
same,activity,[3],-74.6%
same,activity,[4],-75.4%
same,Potency,[8],inactive
same,Potency,[5],inactive
same,Potency,[7],inactive
same,Potency,[9],inactive
O=C1Cc2c([nH]c3ccc(Br)cc23)-c2ncccc2N1,activity,[1],-8.4%
same,"activity change, negative = inhibition",[2],-5.35%
same,activity,[3],-15.4%
same,activity,[4],-7.69%
same,Potency,[8],inactive
same,Potency,[5],inactive
same,Potency,[10],inactive
COc1ccc(N(C(=O)Nc2c(C)cccc2C)c2cc(Nc3ccc(N4CCN(C)CC4)cc3)ncn2)c(OC)c1,activity,[1],-5.96%
same,"activity change, negative = inhibition",[2],0%
same,activity,[3],-36.9%
same,activity,[4],-7.92%
same,Potency,[8],inactive
same,Potency,[5],inactive
same,Potency,[6],inactive
same,Potency,[9],inactive
same,Potency,[10],inactive
CC1(C)CCC(C)(C)c2cc(C#Cc3ccc(C(=O)O)cc3)ccc21,activity,[1],-0.825%
same,"activity change, negative = inhibition",[2],0%
same,activity,[3],-63%
same,activity,[4],-5.22%
same,Potency,[8],inactive
same,Potency,[5],inactive
same,Potency,[7],inactive
same,Potency,[9],inactive
same,Potency,[10],inactive
CCCC(CCC)C(N)=O,outcome,[11],inactive
O=C(Cc1cccc(OC(F)(F)F)c1)Nc1ccc(CCCCc2nnc(NC(=O)Cc3ccccn3)s2)nn1,outcome,[11],inactive
same,Potency,[8],inactive
same,Potency,[5],inactive
CCCCCc1ccc(/C=C/C(=O)Nc2cc(Cl)ccc2C(=O)O)cc1,activity,[1],-6.7%
same,Potency,[2],42.9 µM (active)
same,activity,[3],-47.8%
same,activity,[4],-21.5%
same,Potency,[6],inactive
same,Potency,[7],inactive
same,Potency,[10],inactive
CC(=O)C1=C(O)C=C2Oc3c(C(C)=O)c(O)c(C)c(O)c3[C@]2(C)C1=O,outcome,[11],inactive
same,outcome,[12],inactive
same,outcome,[13],inactive
same,outcome,[14],inactive
same,outcome,[15],inactive
same,Potency,[8],inactive
same,Potency,[5],inactive
same,Potency,[9],inactive
Fc1ccc(N2CCCCC2)c(NC(=S)c2ccncc2)c1,activity,[1],-6%
same,"activity change, negative = inhibition",[2],2.26%
same,activity,[3],-9.58%
same,activity,[4],-11.8%
same,Potency,[5],inactive
same,Potency,[6],inactive
same,Potency,[7],inactive
same,Potency,[9],inactive
same,Potency,[10],inactive
CCCN1CCC=C(c2cc(-c3ccc(C)cc3)no2)C1,outcome,[11],inactive
same,Potency,[16],6.48 µM (active)
same,Potency,[8],inactive
same,Potency,[5],inactive
same,Potency,[7],inactive
same,Potency,[9],inactive
same,Potency,[10],inactive
